# According to PubChem BioAssay (Tox21):
# Values joined by “and” are separate entries in the source; they are usually repeats but may differ in a detail not shown here. Equal values may be shown once. Unmarked numbers belong to inactive results. Results filed as inconclusive are left out. Where a call stands in place of a potency, no number is given. Active and inactive are the calls of the source. Unless noted, calls follow the shape of the dose curve; as a rule, active = well fitted curve in the direction sought with a large enough effect in the repeat runs; inconclusive = weak or mixed curves; inactive = no such curve, though single readings can be large; an effect the other way counts as inactive or inconclusive.
# Tests used:
# [1] = qHTS assay to identify small molecule agonists of H2AX (AID 1224845; active = well fitted activation curve with a large enough effect in the signal ratio in the repeat runs, not every such curve was filed as active; the % refers to the signal ratio; also: potency is read from the fitted curve at half-maximal effect); details: CHO-K1 phospho-H2AX Ser139 HTRF, 3 h; series mostly up to 154 µM
# How it was run: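 Wild-type CHO-K1 cells, plated overnight, exposed 3hr at 37C to 15 concentrations (0.76% DMSO final). Lysed, then HTRF anti-pH2AX (S139) cryptate and anti-H2AX-d2 antibodies, 24 hr room temperature; 665/620 nm emission read.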
# [2] = qHTS assay to identify small molecule agonists of H2AX - cell viability counter screen (AID 1224847; calls by dose curve; also: nearly all actives have a fitted effect of over 30% in size; also: potency is read from the fitted curve at half-maximal effect); details: CHO-K1 viability, CellTiter-Glo luminescence, 3 h; series mostly up to 154 µM
# How it was run: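 We seed wild-type CHO-K1 cells overnight, treat them for 3 hr at 37C with compounds in 15-concentration series, and quantify remaining viability by CellTiter-Glo luminescence.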
# [3] = qHTS RealTime-Glo MT Cell Viability Assay in HEK293 cells - 32 hour (AID 1224868); details: RealTime-Glo luminescence; series mostly up to 76.8 µM; also: nearly all actives have a fitted effect of over 50% in size; also: potency is read from the fitted curve at half-maximal effect
# How it was run: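 Luminescence generated by NanoLuc from substrate produced by living HEK293 cells served as the viability signal. Each value reflects the reading at its stated time point during continuous 40 h compound exposure at 37 C.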
# [4] = qHTS RealTime-Glo MT Cell Viability Assay in HepG2 cells - 24 hour (AID 1224867); details: RealTime-Glo luminescence; series mostly up to 76.8 µM; also: nearly all actives have a fitted effect of over 50% in size; also: potency is read from the fitted curve at half-maximal effect
# How it was run: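 Tox21 10K library screened in qHTS format on HepG2 cells carrying RealTime-Glo reagents. Compounds were added after a 5 h preincubation, and the luminescent signal from continuous culture was measured repeatedly during 40 h treatment.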
# [5] = A CellTox Green Cytotoxicity Assay to monitor cytotoxicity in HEK293 cells - 0 hour (AID 1224869); details: CellTox Green fluorescence; series mostly up to 76.8 µM; also: nearly all actives have a fitted effect of over 50% in size; also: potency is read from the fitted curve at half-maximal effect
# How it was run: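 HEK293 cells, 600/well, were preincubated 5 hours and then exposed to compounds at 37 C for up to 40 hours. A cell-impermeant cyanine dye staining dead-cell DNA was read by fluorescence at 0, 8, 16, 24, 32 and 40 h time points.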
# [6] = qHTS RealTime-Glo MT Cell Viability Assay in HepG2 cells - 40 hour (AID 1224870); details: RealTime-Glo luminescence; series mostly up to 76.8 µM; also: nearly all actives have a fitted effect of over 50% in size; also: potency is read from the fitted curve at half-maximal effect
# How it was run: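 HepG2 cells (600/well) mixed with RealTime-Glo MT reagent, settled 5 h at 37 C/5% CO2 before compound addition. Nonlytic NanoLuc luminescence from viable-cell prosubstrate reduction read repeatedly during 40 h treatment at 37 C.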
# [7] = qHTS assay to identify small molecule antagonists of the estrogen related receptor (ERR) signaling pathway from Tox21 library (AID 1224848); details: ERR reporter cell line, luciferase antagonist mode, 18 h; series mostly up to 92.4 µM; also: nearly all actives have a fitted effect of over 50% in size; also: potency is read from the fitted curve at half-maximal effect
# How it was run: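 ERR reporter cell line (from NTP) seeded 2,000 cells/well, rested 6 h at 37 C/5% CO2, then pin-dosed with compounds in DMSO. After 18 h at 37 C, ONE-Glo added; luminescence read after 30 min at room temperature.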
# [8] = qHTS assay to identify small molecule agonists of the estrogen related receptor (ERR) signaling pathway from Tox21 library (AID 1224849; calls by dose curve; also: nearly all actives have a fitted effect of over 15% in size); details: ERR reporter cell line, ONE-Glo luciferase, 18 h; at 92.4 µM (top of the series) unless noted
# How it was run: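 ERR reporter cells (NTP line) pre-incubated 6 hours at 37 C, then exposed to compounds for 18 hours at 37 C. ONE-Glo luciferase luminescence was read after 30 minutes at room temperature.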
# [9] = qHTS assay to identify small molecule agonists of the hypoxia (HIF-1) signaling pathway (AID 1224846; active = well fitted activation curve with a large enough effect in the signal ratio in the repeat runs, not every such curve was filed as active; the % refers to the signal ratio); details: HRE-bla ME-180 cells, beta-lactamase ratio, 17 h; series mostly up to 76.8 µM
# How it was run: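 HRE-bla ME-180 beta-lactamase reporter cells in medium with 0.5% dialyzed FBS, pre-incubated 5 h then exposed to compounds 17 h at 37C, 5% CO2; reporter induction read with CCF4-AM FRET substrate.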
Compound,Potency [1],Potency [2],Potency [3],Potency [4],Potency [5],Potency [6],Potency [7],"activity change, positive = activation [8]",outcome [9]
CCCCCCCCc1ccc(O)cc1,36 µM (active),25.5 µM (active),5.53 µM (active),,,,,,
N#C/C=C/C#N,inactive,inactive,,inactive,inactive,inactive,,,
Oc1ccc(C(c2ccc(O)cc2)(C(F)(F)F)C(F)(F)F)cc1,,113 µM (active),43.4 µM (active),inactive,inactive,inactive,54.2 µM (active) and 61.1 µM (active),-65.7% and -36.3%,
CS(=O)(=O)c1ccc(C(=O)C2C(=O)CCCC2=O)c([N+](=O)[O-])c1,,inactive,,inactive,44.4 µM (active),inactive,inactive,-0.0686%,
ClC1=C(Cl)C2(Cl)C3C(Cl)C=CC3C1(Cl)C2(Cl)Cl (stereo not drawn),,113 µM (active),,,inactive,inactive,,,
CCOCn1c(-c2ccc(Cl)cc2)c(C#N)c(Br)c1C(F)(F)F,,2.53 µM (active),4.36 µM (active),,inactive,,,,
COc1cccc2c1C(=O)c1c(O)c3c(c(O)c1C2=O)C[C@@](O)(C(=O)CO)CC3OC1CC(N2CCOC(OC)C2)C(O)C(C)O1 (stereo partly drawn),,inactive,,1.9 µM (active),inactive,0.0338 µM (active),inactive,-10.4% [at 42.5 µM],
Clc1ccc(CO/N=C(\Cn2ccnc2)c2ccc(Cl)cc2Cl)c(Cl)c1,,49.2 µM (active),,23.9 µM (active),inactive,,18.8 µM (active),-54.4% [at 42.5 µM],
C=CCC1=C(C)C(OC(=O)C2C(C=C(C)C)C2(C)C)CC1=O (stereo not drawn),,60.1 µM (active),26 µM (active),,inactive,inactive,20.5 µM (active),-28.6%,
O=C1C=CC(=O)c2ccccc21,,20.1 µM (active),5.49 µM (active),21.9 µM (active),inactive,24.5 µM (active),27.3 µM (active),-74.8%,
O=c1c(C2CC(c3ccc(-c4ccc(Br)cc4)cc3)Cc3ccccc32)c(O)sc2ccccc12 (stereo not drawn),,inactive,inactive,,inactive,,7.5 µM (active),-54.2% [at 42.5 µM],
CC(C)(C)c1ccc(CSc2cnn(C(C)(C)C)c(=O)c2Cl)cc1,,,,,inactive,inactive,0.0054 µM (active),-52.9%,inactive
Nc1ccc(Cc2ccc(N)c(Cl)c2)cc1Cl,,,26.6 µM (active),inactive,inactive,inactive,26.4 µM (active),-35.2%,
BrC(Br)C(Br)(Br)Br,,,,inactive,inactive,inactive,,,
Nc1ccccc1C(=O)OC/C=C/c1ccccc1,,101 µM (active),,inactive,inactive,inactive,,,
Nc1ccccc1C(=O)Oc1ccc2ccccc2c1,,80 µM (active),,inactive,inactive,inactive,,,
